For part of these data: Results with a measured potency or affinity are listed apart. Calls of active or inactive are those of the source.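 How the source made its calls, unless noted: active means fitted half-maximal concentration within the tested range, moderate curve steepness, significant signal drop, and little compound fluorescence or bead-linkage interference; inactive means the rest.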
How the values were obtained:
[1] = molecular target: Cell division control protein 42 homolog (Homo sapiens) (UniProt P60953); assay: activated mutant Cdc42 GTP-binding inhibitors, dose response, biochemical, multiplex bead flow cytometry, Bodipy-FL-GTP (AID 1333;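 active means fitted half-maximal concentration within the tested dose range, moderate curve steepness, a statistically real signal drop, and little compound fluorescence or tag-binding interference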)
[2] = molecular target: Cell division control protein 42 homolog (Homo sapiens) (UniProt P60953); assay: wildtype Cdc42 GTP-binding inhibitors, dose response, biochemical, multiplex bead flow cytometry, Bodipy-FL-GTP (AID 1334); settings: bead-based flow cytometry, Bodipy-FL-GTP binding to GST-Cdc42; at 100 µM (top of the series) unless noted
[3] = molecular target: GTPase HRas (Homo sapiens) (UniProt P01112); assay: inhibitors of GTP binding to wildtype Ras, dose response, biochemical, multiplex bead flow cytometry (AID 1335;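 active means fitted half-maximal concentration within 10 nM to 100 µM, steepness 0.5 to 2, significant signal drop, low assay interference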); settings: bead-based flow cytometry, Bodipy-GTP binding to GST-Ras; at 100 µM (top of the series) unless noted
[4] = system: Ras-related protein Rab-7a (dog), GTP binding; assay: Rab7 GTP binding inhibitors, potency, dose response, biochemical, wildtype, multiplex bead flow cytometry (AID 1336; call rule not given here)
[5] = molecular target: Ras-related C3 botulinum toxin substrate 1 (Homo sapiens) (UniProt P63000); assay: wildtype Rac1 GTP binding inhibitors, dose response, biochemical, multiplex bead flow cytometry (AID 1340;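 active means dose curve with midpoint inside tested range, moderate steepness, plateau gap beyond fit error, low compound glow and bead-link interference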); settings: GST-Rac1 beads, Bodipy-FL-GTP binding; at 100 µM (top of the series) unless noted
[6] = molecular target: GTPase HRas (Homo sapiens) (UniProt P01112); assay: activated Ras mutant GTP binding inhibitors, dose response, biochemical, multiplex bead flow cytometry (AID 1341;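 active means dose-response curve with midpoint inside the tested range, moderate steepness, significant amplitude and little compound fluorescence or bead-attachment interference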;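 further: GST-tagged constitutively activated Ras mutant immobilized on beads and multiplexed with other GTPases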)

Cell division control protein 42 homolog (Homo sapiens), sequence (P60953 whole entry, looked up): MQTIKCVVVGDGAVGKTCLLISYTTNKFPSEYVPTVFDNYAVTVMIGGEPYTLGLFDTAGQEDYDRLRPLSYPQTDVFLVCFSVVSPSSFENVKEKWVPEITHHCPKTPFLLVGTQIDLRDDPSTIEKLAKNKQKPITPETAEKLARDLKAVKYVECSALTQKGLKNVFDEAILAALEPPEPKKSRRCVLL
GTPase HRas (Homo sapiens), sequence (P01112 whole entry, looked up): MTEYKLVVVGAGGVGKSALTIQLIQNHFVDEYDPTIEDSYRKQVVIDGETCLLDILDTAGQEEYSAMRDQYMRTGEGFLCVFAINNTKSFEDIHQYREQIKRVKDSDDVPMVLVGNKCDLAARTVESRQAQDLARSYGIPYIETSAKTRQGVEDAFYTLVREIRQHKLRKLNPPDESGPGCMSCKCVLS

| SMILES | outcome [1] | fluorescence, percent of control (lower = inhibition) [2] [%] | GTP binding, percent of control [3] [%] | outcome [4] | GTP binding signal, raw median fluorescence (lower = inhibition) (MCF (arbitrary fluorescence units)) [5] | outcome [6] |
| --- | --- | --- | --- | --- | --- | --- |
| COc1ccc(OC)c(S(=O)(=O)Nc2ccc(O)c(Sc3ncn[nH]3)c2)c1 | inactive | 48.6 | 65.1 | inactive | 189 | inactive |
| Cc1ccc(C(=O)c2ccccc2C(=O)O)cc1C | inactive | 113 | 141 | inactive | 93.5 | inactive |
| Cc1cccc(CNCc2sc(C(=O)O)cc2C)c1 | inactive | 54.2 | 77.2 | inactive | 31.9 | inactive |
| NC(=S)N=Nc1c(O)[nH]c2cc(F)c(F)cc12 | inactive | 29.7 | 63.2 | inactive | 155 | inactive |
| CCCCCN1CC(O)=C(c2nc(-c3ccc(Cl)cc3)cs2)C1=N | inactive | 88.4 | 167 | inactive | 184 | inactive |
| N#C/C(=C/c1ccc(-c2ccccc2)o1)c1nc(-c2cccs2)cs1 | inactive | 96.4 | 107 | inactive | 228 | inactive |
| COc1ccccc1CCNCc1ccc(C(=O)O)s1 | inactive | 63 | 88.4 | inactive | 34.1 | inactive |
| Cc1ccc(/C=C(\CCC(=O)O)c2nc3ccccc3s2)cc1[N+](=O)[O-] | inactive | 24.9 | 70.3 | inactive | 216 | inactive |
| COc1ccc(-c2nn3c(-c4ccccn4)nnc3s2)cc1OC | inactive | 43 | 52.9 | inactive | 137 | inactive |
| CC1CN(C(=O)c2cccc(S(=O)(=O)Nc3cc(Cl)ccc3Cl)c2)CC(C)O1 (stereo not given) | inactive | 26.5 | 65.8 | inactive | 168 | inactive |
| COc1ccccc1CNCc1ccc(C(=O)O)s1 | inactive | 64.5 | 87.8 | inactive | 33.8 | inactive |
| CN(C)/C=C(\C#N)C(N)=C(C#N)C#N | inactive | 38.1 | 82.8 | inactive | 259 | inactive |
| COc1cccc2cc(-c3ccnc(=S)[nH]3)oc12 | inactive | 33.3 | 70.7 | inactive | 140 | inactive |
| CCOc1ccc(C2C(C(=O)O)CCC(=O)N2C2CCCCC2)cc1 (stereo not given) | inactive | 23 | 59.8 | inactive | 178 | inactive |
| O=C(CSc1ccc2nnc(-c3cccc(F)c3)n2n1)N1CCCc2ccccc21 | inactive | 37.7 | 83 | inactive | 209 | inactive |
| C=CCNc1nc(=S)[nH]c2cc(OC)c(OC)cc12 | inactive | 31.2 | 69.1 | inactive | 148 | inactive |
| O=C(O)c1ccc(CNCc2cccc(Br)c2)s1 | inactive | 62.4 | 89.5 | inactive | 33.7 | inactive |
| O=C(O)c1ccccc1SCc1ccc2c(c1)OCO2 | inactive | 71 | 79.2 | inactive | 0 | inactive |
| Cc1ccc(-c2c(C(=O)O)c(C(=O)O)c3n2CCC3)cc1 | inactive | 32.3 | 78.1 | inactive | 239 | inactive |
| COc1ccc2[nH]c3nc(SCC(=O)Nc4ccc5c(c4)OCO5)nnc3c2c1 | inactive | 70.4 | 150 | inactive | 164 | inactive |

| SMILES | outcome [1] | fluorescence, percent of control (lower = inhibition) [2] [%] | GTP binding, percent of control [3] [%] | outcome [4] | GTP binding signal, raw median fluorescence (lower = inhibition) (MCF (arbitrary fluorescence units)) [5] | outcome [6] |
| --- | --- | --- | --- | --- | --- | --- |
| O=S(=O)(N/N=C\c1cccnc1)c1ccccc1 | inactive | 53.2 | 67.9 | inactive | 227 | inactive |
| NS(=O)(=O)c1ccc(-c2ccc(/C=C3\C(=O)Nc4cc(Cl)ccc43)o2)cc1 | inactive | 38 | 78.4 | inactive | 152 | inactive |
| CCOC(=O)c1nn(-c2ccccc2)c(=O)cc1SC(C)C | inactive | 51.2 | 61.6 | inactive | 204 | inactive |
| Fc1cccc(Nc2ncnc3[nH]ncc23)c1 | inactive | 30.9 | 72.3 | inactive | 177 | inactive |
| S=c1[nH]nc(-c2ccco2)n1-c1ccccc1Cl | inactive | 26.1 | 60.5 | inactive | 231 | inactive |
| Cc1ccc(N=Nc2c(N)[nH]n3c(=O)c4c(nc23)CCCC4)cc1 | inactive | 31.3 | 72.8 | inactive | 166 | inactive |
| Clc1ccccc1-c1ccc(/C=N/Nc2nncc(-c3ccccc3)n2)o1 | inactive | 39 | 89.5 | inactive | 220 | inactive |
| O=C(COc1ccccc1C(=O)N/N=C\c1ccc(O)c(O)c1)N/N=C/c1ccc(O)c(O)c1 | inactive | 38 | 157 | inactive | 193 | inactive |
| CC(=O)OC(C(=O)NC1CCCCC1)c1ccc(Cl)c(Cl)c1 (stereo not given) | inactive | 39.6 | 88.7 | inactive | 310 | inactive |
| Nc1c(C(=O)C2CC2)sc2nc(-c3cccs3)cc(C(F)(F)F)c12 | inactive | 495 | 441 | inactive | 468 | inactive |
| CCn1cc(C(=O)O)c(=O)c2cc(F)c(N/N=C/c3ccccc3[N+](=O)[O-])cc21 | inactive | 32.3 | 44 | inactive | 110 | inactive |
| COc1ccc(S(=O)(=O)N2CCOCC2)cc1C(=O)Nc1nc2ccccc2s1 | inactive | 46.1 | 55.9 | inactive | 153 | inactive |
| Cn1nnc(NC(=S)NC(=O)c2ccc(-c3ccc(Br)cc3)o2)n1 | inactive | 30.7 | 75.4 | inactive | 132 | inactive |
| COc1ccc(CCNc2nc(=S)[nH]c3cc(OC)c(OC)cc23)cc1OC | inactive | 25.9 | 57.9 | inactive | 111 | inactive |
| COc1cc2[nH]c(=S)nc(Nc3ccc(NC(C)=O)cc3)c2cc1OC | inactive | 23.4 | 52.2 | inactive | 118 | inactive |
| N=C1/C(=C\c2ccc(SCc3ccco3)o2)C(=O)N=C2SC=NN12 | inactive | 64.2 | 108 | inactive | 112 | inactive |
| CCCc1nc2oc3c(=O)[nH]cnc3c2c2c1CCCC2 | inactive | 35.5 | 79.1 | inactive | 193 | inactive |
| Cc1ccccc1C(=O)Nc1cccc(C(=O)N/N=C/c2cc(Cl)cc([N+](=O)[O-])c2O)c1 | inactive | 25.1 | 74.6 | inactive | 191 | inactive |
| COc1ccc(-c2noc(CCC(=O)N3CCN(c4cc(C)ccc4C)CC3)n2)cc1 | inactive | 25.4 | 76 | inactive | 195 | inactive |
| CCCN1C(=O)/C(=C\C=C2\N(CC)c3ccccc3C2(C)C)SC1=S | inactive | 104 | 140 | inactive | 307 | inactive |

| SMILES | outcome [1] | fluorescence, percent of control (lower = inhibition) [2] [%] | GTP binding, percent of control [3] [%] | outcome [4] | GTP binding signal, raw median fluorescence (lower = inhibition) (MCF (arbitrary fluorescence units)) [5] | outcome [6] |
| --- | --- | --- | --- | --- | --- | --- |
| O=C(O)c1c(C(F)(F)F)ccnc1NCc1ccccc1 | inactive | 61.8 | 224 | inactive | 57.2 | inactive |
| CCC(C)(C)c1ccc(OCCCC[n+]2ccccc2)c(C(C)(C)CC)c1 | inactive | 32.7 | 78.7 | inactive | 278 | inactive |
| CCOc1cc(/C=N/NC(=O)c2cccs2)cc([N+](=O)[O-])c1O | inactive | 25.2 | 57.7 | inactive | 108 | inactive |
| O=C(COC(=O)/C=C/c1cccs1)Nc1ccc2ccccc2c1 | inactive | 43.2 | 58.6 | inactive | 183 | inactive |
| O=C(O)CC/C(=C\c1ccc(N2CCCC2)c([N+](=O)[O-])c1)c1nc2ccccc2s1 | inactive | 34.4 | 81.8 | inactive | 244 | inactive |
| O=C(C[n+]1cccc2ccccc21)c1ccc(NC(=O)c2ccccc2)cc1 | inactive | 75.8 | 123 | inactive | 332 | inactive |
| Cc1ccc(C(=O)O)c(OCCc2c(C)cccc2C)n1 | inactive | 64.4 | 224 | inactive | 57 | inactive |
| COc1ccc(S(=O)(=O)N2CCOCC2)cc1NC(=O)COc1cccnc1[N+](=O)[O-] | inactive | 36.2 | 78.7 | inactive | 190 | inactive |
| C=CCNC(=O)c1cc2c(=O)n3cc(C)ccc3nc2nc1NCC1CCCO1 (stereo not given) | inactive | 51.6 | 58.6 | inactive | 226 | inactive |
| O=C(O)c1cccnc1Oc1ccc2c(c1)OCO2 | inactive | 76.8 | 92 | inactive | 55.2 | inactive |
| COc1cc(/C=C/c2ccc3cccc([N+](=O)[O-])c3n2)ccc1OCC(=O)O | inactive | 32.7 | 76.2 | inactive | 160 | inactive |
| Cc1ccc(C(C)C)c(OCCn2cc(C(=O)O)c3ccccc32)c1 | inactive | 66.7 | 86.3 | inactive | 44.5 | inactive |
| O=C(O)CSc1nc2ccccc2n1CCOc1ccccc1F | inactive | 58.4 | 90.3 | inactive | 37.2 | inactive |
| Cc1cc(N/N=C/c2ccc(O)cc2O)nc(-n2nc(C)cc2C)n1 | inactive | 41 | 53.3 | inactive | 141 | inactive |
| COc1ccc(/C=N/NC(=O)c2cccnc2)cc1Cn1nc([N+](=O)[O-])c(Br)c1C | inactive | 31.2 | 67 | inactive | 153 | inactive |
| COc1ccc(C(=O)Nc2cc(Cl)ccc2C(=O)O)cc1 | inactive | 30.8 | 75.6 | inactive | 272 | inactive |
| Cc1ccc(/C=C2\SC(=S)N(C(Cc3ccccc3)C(=O)O)C2=O)cc1 (stereo not given) | inactive | 28.1 | 81.2 | inactive | 212 | inactive |
| O=C1CC(c2ccc(F)cc2)Sc2ccccc2N1 (stereo not given) | inactive | 101 | 170 | inactive | 207 | inactive |
| Cc1[nH]c2ccccc2c1/C=C/C(=O)c1ccccc1 | inactive | 68.9 | 81.7 | inactive | 216 | inactive |
| Cc1cc2ccccn2c1C(=O)c1ccc(NN)c([N+](=O)[O-])c1 | inactive | 35.2 | 83.1 | inactive | 240 | inactive |

Reference: PubChem BioAssay
